Measurements: PMC5540273 (PLoS ONE, 2017)

Key:
Conditions in all cases: concentration: 1 μM, replicates: in singlicate; n = 1
DRAK1 = test system: T1, DRAK1
T1 construct: gene STK17A

DRAK2 = test system: T2, DRAK2
T2 construct: gene STK17B

DYRK1A = test system: DYRK1A
DYRK1B = test system: DYRK1B
DYRK2 = test system: DYRK2
EGFR = test system: EGFR
EIF2AK1 = test system: EIF2AK1
EPHA1 = test system: EPHA1
EPHA2 = test system: EPHA2
EPHA3 = test system: EPHA3
EPHA4 = test system: EPHA4
EPHA5 = test system: EPHA5
EPHA6 = test system: EPHA6
EPHA7 = test system: EPHA7
EPHA8 = test system: EPHA8
EPHB1 = test system: EPHB1
EPHB2 = test system: EPHB2
EPHB3 = test system: EPHB3
EPHB4 = test system: EPHB4
EPHB6 = test system: EPHB6
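Note: KINOMEscan kinase panel screen.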

Structure (SMILES) | %Inh (DRAK1) [%] | %Inh (DRAK2) [%] | %Inh (DYRK1A) [%] | %Inh (DYRK1B) [%] | %Inh (DYRK2) [%] | %Inh (EGFR) [%] | %Inh (EIF2AK1) [%] | %Inh (EPHA1) [%] | %Inh (EPHA2) [%] | %Inh (EPHA3) [%] | %Inh (EPHA4) [%] | %Inh (EPHA5) [%] | %Inh (EPHA6) [%] | %Inh (EPHA7) [%] | %Inh (EPHA8) [%] | %Inh (EPHB1) [%] | %Inh (EPHB2) [%] | %Inh (EPHB3) [%] | %Inh (EPHB4) [%] | %Inh (EPHB6) [%]
Cc1cccc(-c2nc(Nc3cccc(C(N)=O)c3)c3ccccc3n2)n1 [GW876019] | 8 | 28 | 6 | 65 | 34 | 15 | 0 | 57 | 32 | 0 | 10 | 0 | 0 | 3 | 7 | 9 | 8 | 15 | 50 | 0
O=S(=O)(c1ccc(-c2ccnc3[nH]ccc23)cc1)N1CCCC1 [GSK846226] | 73 | 0 | 21 | 11 | 35 | 33 | 0 | 5 | 0 | 11 | 0 | 0 | 0 | 3 | 4 | 3 | 0 | 14 | 4 | 9
Cl.c1ccc(-c2n[nH]cc2-c2ccnc(-c3ccc(CN4CCOCC4)cc3)c2)nc1 [GW776245] | 0 | 20 | 0 | 0 | 0 | 34 | 0 | 7 | 6 | 1 | 16 | 11 | 5 | 15 | 19 | 10 | 30 | 13 | 17 | 0
Cc1cc(N2Cc3ccccc3C2)nc(Nc2ccc(S(=O)(=O)N3CCOCC3)cc2)n1.Cl [GSK1669917] | 17 | 0 | 11 | 19 | 0 | 23 | 0 | 0 | 19 | 0 | 0 | 0 | 0 | 0 | 7 | 0 | 0 | 0 | 6 | 10
Cc1ccc(NC(=O)Nc2cc(C(C)(C)C)nn2-c2ccccc2)cc1 [GSK1014915] | 0 | 1 | 33 | 11 | 3 | 38 | 0 | 7 | 7 | 0 | 24 | 0 | 28 | 9 | 25 | 14 | 0 | 20 | 12 | 19
O=C(Nc1ccccc1)Nc1cccc(Oc2ccc3nccn3n2)c1 | 0 | 1 | 0 | 45 | 0 | 33 | 0 | 14 | 30 | 34 | 0 | 0 | 0 | 0 | 0 | 0 | 3 | 0 | 10 | 9
Cc1csc(-c2nc(Nc3ccncc3)c3ccccc3n2)n1 [GW869640] | 10 | 0 | 18 | 0 | 29 | 1 | 14 | 0 | 0 | 30 | 8 | 13 | 6 | 6 | 5 | 7 | 0 | 9 | 0 | 28
CCCc1ccc(S(=O)(=O)NC2CCN(c3ccnc(Nc4ccc(F)cc4)n3)C2)cc1 (centres unmarked) [GSK1379715] | 0 | 0 | 23 | 0 | 0 | 0 | 12 | 8 | 12 | 0 | 13 | 0 | 6 | 2 | 23 | 0 | 6 | 15 | 15 | 2
Nc1nc(-c2nccs2)c(-c2ccnc3ccccc23)s1 [GW693542] | 9 | 0 | 20 | 25 | 7 | 26 | 3 | 5 | 3 | 0 | 11 | 0 | 8 | 10 | 17 | 13 | 0 | 10 | 1 | 5
O=C(Nc1n[nH]c2nc(-c3nccs3)c(Br)cc12)C1CC1 [SB-742251] | 0 | 0 | 30 | 0 | 36 | 0 | 1 | 0 | 0 | 0 | 24 | 1 | 32 | 18 | 35 | 0 | 15 | 29 | 17 | 59
